Experiment [1] can be described thus: stimulators of nuclear beta-catenin in C2C12, primary screen, imaging, WNT3A-conditioned medium, mouse C2C12, NPC library (AID 1117326; in the data active = nuclear beta-catenin stimulation mostly above about 4.2%, no sharp cut-off; inactive = mostly below about 10%). The conditions noted are these: stronger effect = higher value.
Experiment [2] is described as follows: stimulators of insulin release from INS-1E, primary screen, cell-based, 5 mM glucose, NPC library (AID 1117329;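 active = compound raises insulin release from rat beta cells at 5 mM glucose, no numeric limit stated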). Particulars: rat INS-1E insulin secretion, at 10 µM, stronger effect = higher value.
Experiment [3] in a line: growth inhibition of GSK3B-pretreated HCT116 cells – cell-based, CellTiter-Glo, 0.2 to 20 µM (AID 1117336;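 active = compounds lowering colon cancer cell viability after pretreatment blocking the GSK3B kinase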). The conditions noted are these: HCT116 viability after GSK3B inhibitor, at 20 µM, stronger effect = higher value. On the technique in general: ATP-based viability assays read luminescence as a measure of living cells.
Experiment [4] is described as follows: inhibition of endothelial tube formation, primary screen, imaging, VEGF stimulated, CD31 staining, tube area, NPC library (AID 1117340;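 active = compound that reduces growth-factor-driven endothelial tube area in a mixed cell culture, no cutoff stated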). Particulars: VEGF-stimulated ADSC/ECFC co-culture, at 10 µM, stronger effect = higher value.
Experiment [5] can be described thus: glucagon-like peptide 1 release enhancers, primary assay, NCI-H716 cell line, NPC library (AID 1117341;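 active = compound raises GLP1 secretion from the human gut endocrine cells, with no numeric limit stated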). The conditions noted are these: NCI-H716 cells, at 10 µM, stronger effect = higher value.
Experiment [6] in a line: HCT116 colon cancer cell growth inhibition, primary screen, CellTiter-Glo luminescence, NPC library (AID 1117342;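 active = compounds that lower survival of HCT116 colon cancer cells in the luminescence readout, no numeric limit stated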). The conditions noted are these: at 20 µM (top of the series).
Experiment [7] can be described thus: CellTiter-Glo luminescent readout of SW480 viability loss, NPC library primary (AID 1117343;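 active = compounds that lower viability of the colon cancer cells in the luminescence readout, with no numeric limit stated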). The conditions noted are these: CellTiter-Glo luminescence; at 20 µM (top of the series).
Experiment [8] is described as follows: decreased DLD-1 cellular survival, CellTiter-Glo luminescent readout, NPC compound collection, primary HTS (AID 1117346;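 active = compounds that lower survival of DLD-1 colon cancer cells in the luminescence readout, no cutoff given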). Particulars: DLD-1 viability, CellTiter-Glo luminescence; at 20 µM (top of the series).
Experiment [9] has as its target 6-phosphogluconate dehydrogenase, decarboxylating (Homo sapiens) (UniProt P52209). In words: 6PGD enzyme inhibitors, primary screen, biochemical, human, recombinant enzyme, NADPH absorbance (AID 1159550;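 active = at least 20% inhibition of 6-phosphogluconate dehydrogenase activity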). The conditions noted are these: recombinant 6PGD, NADPH absorbance 341 nm; at 10 µM; stronger effect = higher value.
Experiment [10] is described as follows: liver-stage malaria parasite growth inhibition, primary screen, cell-based, HepG2, luciferase luminescence, HepG2 viability (AID 624349).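 Also: 100% = mean of DMSO negative control wells on the same plate.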 The conditions noted are these: P. berghei liver stage in HepG2, luciferase luminescence, concentration not given here; parasite load remaining: stronger effect = lower value; viability: measured here: HepG2 viability without parasites.

Structures are written as SMILES. “And” between values parts separate entries of the source, which are not always exact repeats. Identical values can stand only once. The source made the active and inactive calls. Rule as the data show it, unless noted: active = parasite load remaining mostly below about 12% (no sharp cut-off); inactive = mostly above about 10%.

Chain of 6-phosphogluconate dehydrogenase, decarboxylating (Homo sapiens) (P52209 whole entry, looked up): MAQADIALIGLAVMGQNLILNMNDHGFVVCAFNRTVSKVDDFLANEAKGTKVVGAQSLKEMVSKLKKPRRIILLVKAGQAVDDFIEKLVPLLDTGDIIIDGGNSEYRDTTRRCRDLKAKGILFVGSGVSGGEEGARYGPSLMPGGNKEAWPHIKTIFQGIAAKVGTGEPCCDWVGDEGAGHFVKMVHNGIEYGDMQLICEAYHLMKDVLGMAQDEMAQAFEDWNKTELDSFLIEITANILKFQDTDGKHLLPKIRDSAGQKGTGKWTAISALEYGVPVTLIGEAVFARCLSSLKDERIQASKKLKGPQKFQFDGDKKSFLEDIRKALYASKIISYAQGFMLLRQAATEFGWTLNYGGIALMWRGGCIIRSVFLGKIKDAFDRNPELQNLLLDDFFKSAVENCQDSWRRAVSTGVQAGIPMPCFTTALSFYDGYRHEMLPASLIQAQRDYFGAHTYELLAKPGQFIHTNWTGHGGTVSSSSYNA

A word on the inhibition: it is the relative decrease from the control value, in per cent. In the case of `COC(=O)[C@@H](N)CS`, the nuclear beta-catenin stimulation in [1] (at 10 µM) was -1.4% (inactive); in [1] (stimulation, at 2 µM), 2.3%. In addition, the insulin secretion stimulation in [2] is 1.6% (inactive). In addition, the viability decrease in experiment [3] is -1.8% (inactive). For the same compound, the tube area decrease in experiment [4] is -0.7% (inactive). The GLP1 secretion stimulation in [5] was 4.1% (inactive). Further, the inhibition of viability in experiment [6] is 3.2% (inactive). The viability decrease (inhibition) in experiment [7] was 17.6% (inactive); in experiment [8], 23.2% (active). In addition, the inhibition in [9] was 3.23% (inactive).
As a reminder, the viability is a read-out of living cells in per cent, often relative to untreated cells. `Nc1ncnc2c1ncn2[C@@H]1O[C@H](CO)[C@@H](O)[C@H]1O`: the parasite load remaining in [10] is 102% (inactive) and 72.2% (inactive). Moreover, the viability in experiment [10] is 77.4% and 98.9%. The nuclear beta-catenin stimulation in experiment [1] (at 10 µM) is 10.9% (inactive); in experiment [1] (stimulation, at 2 µM) it was 1.8%. Further, the insulin secretion stimulation in [2] was 2.7% (inactive). The viability decrease in [3] was 41.9% (inactive). Moreover, the tube area decrease in [4] was 30.3% (inactive). Also, in [5], the GLP1 secretion stimulation is -0.1% (inactive). Also, the inhibition of viability in [6] is 33.7% (inactive). Further, the viability decrease (inhibition) in experiment [7] is 27% (inactive); in experiment [8] it was 19.1% (inactive). Further, in experiment [9], the inhibition is 2.2% (inactive).
As to `Nc1ccc(N=Nc2ccccc2)c(N)n1`, the parasite load remaining in [10] is 122% (inactive) and 140% (inactive) and 51.9% (inactive). The viability in experiment [10] is 90.8% and 67.3% and 81.9%. Also, the nuclear beta-catenin stimulation in experiment [1] (at 10 µM) is 5.9% (inactive); in experiment [1] (stimulation, at 2 µM), 3.5%. In experiment [2], the insulin secretion stimulation is 0.5% (inactive). Moreover, in [3], the viability decrease was 43.4% (inactive). Moreover, the tube area decrease in experiment [4] was 36.8% (inactive). Also, the GLP1 secretion stimulation in experiment [5] was -4.7% (inactive). The inhibition of viability in experiment [6] is 29% (inactive). The viability decrease (inhibition) is 31.9% (inactive) in experiment [7] and 16% (inactive) in experiment [8]. Further, in experiment [9], the inhibition is 3.23% (inactive).
In the case of `O=C(CCCCC(=O)Nc1c(I)cc(I)c(C(=O)O)c1I)Nc1c(I)cc(I)c(C(=O)O)c1I`, the parasite load remaining in [10] was 81.3% (inactive). In addition, the viability in [10] came out at 93.2%. In addition, the nuclear beta-catenin stimulation in [1] (at 10 µM) was 1.1% (inactive); in experiment [1] (stimulation, at 2 µM), 3.3%. For the same compound, the insulin secretion stimulation in experiment [2] is -1.2% (inactive). For the same compound, in experiment [3], the viability decrease is -15.2% (inactive). Besides, the tube area decrease in experiment [4] was 5.5% (inactive). In experiment [5], the GLP1 secretion stimulation was -3.5% (inactive). Further, the inhibition of viability in [6] is -1.4% (inactive). Moreover, the viability decrease (inhibition) is 7.4% (inactive) in [7] and -2.6% (inactive) in experiment [8]. The inhibition in experiment [9] was 15.2% (inactive).
As for `COc1ccc(C(=O)c2ccccc2O)c(O)c1`, in [10], the parasite load remaining was 83.1% (inactive) and 102% (inactive) and 55.6% (inactive). The viability in [10] is 96.9% and 79.4% and 89.9%. For the same compound, the nuclear beta-catenin stimulation is 1.1% (inactive) in experiment [1] (at 10 µM) and 0.4% in experiment [1] (stimulation, at 2 µM). In addition, the insulin secretion stimulation in [2] is -0.5% (inactive). Also, the viability decrease in [3] is -1.1% (inactive). Moreover, the tube area decrease in experiment [4] is 1.6% (inactive). The GLP1 secretion stimulation in [5] is -1.5% (inactive). In addition, the inhibition of viability in experiment [6] is -9.15% (inactive). The viability decrease (inhibition) in experiment [7] was 1.6% (inactive); in experiment [8], -1.5% (inactive). For the same compound, the inhibition in experiment [9] was 11.7% (inactive).
Consider `CCCCOC(=O)c1ccc(N)cc1`, for which the parasite load remaining in experiment [10] is 111% (inactive) and 65.2% (inactive). Moreover, the viability in experiment [10] is 96.4% and 75.1% and 101%. For the same compound, the nuclear beta-catenin stimulation in [1] (at 10 µM) is -0.2% (inactive); in experiment [1] (stimulation, at 2 µM), 1%. Besides, the insulin secretion stimulation in experiment [2] is 0.4% (inactive). Moreover, the viability decrease in experiment [3] is 27.7% (inactive). Moreover, in experiment [4], the tube area decrease was 20.7% (inactive). Further, the GLP1 secretion stimulation in experiment [5] is 0.1% (inactive). In experiment [6], the inhibition of viability is -21.1% (inactive). Further, the viability decrease (inhibition) in [7] was 118% (active); in experiment [8], 59.9% (active). Further, the inhibition in [9] is -3.52% (inactive).
As to `Cn1c([N+](=O)[O-])cnc1COC(N)=O`, the parasite load remaining in experiment [10] was 74.3% (inactive) and 117% (inactive) and 35.4% (inactive). In addition, the viability in experiment [10] was 101% and 70.6% and 91.7%. The nuclear beta-catenin stimulation in experiment [1] (at 10 µM) is 0.1% (inactive); in experiment [1] (stimulation, at 2 µM), 0.6%. Further, in [2], the insulin secretion stimulation is -4.5% (inactive). Besides, the viability decrease in [3] is -8.4% (inactive). In experiment [4], the tube area decrease is 6.2% (inactive). The GLP1 secretion stimulation in experiment [5] was 0.7% (inactive). Further, in [6], the inhibition of viability was -2.4% (inactive). Further, the viability decrease (inhibition) in experiment [7] is -4.9% (inactive); in experiment [8] it was -13.8% (inactive). Further, the inhibition in [9] is -20.2% (inactive).

The values above are taken from PubChem BioAssay.
